Source: PubChem BioAssay
Shown are actives, neighbours in structure and some others; about 9% of the full set was active somewhere.
HTT aggregate: qHTS Multiplex Assay to Identify Dual Action Probes in a Cell Model of Huntington: Aggregate Formation (GFP); Potency, µM (series often up to 46.1 µM), usual class: inhibitors; PC12 HttQ103-GFP aggregates, Acumen cytometry, 40 h; 220,000 compounds, 1.1% hits; further: nearly all actives have a fitted effect of over 60% in size
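Quantitative HTS on tebufenozide-induced (100 nM) PC12 cells stably expressing polyQ103 Huntingtin exon 1–GFP. Reduction of bright GFP aggregates, detected by laser scanning cytometry after lysis, identified actives across the titration.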
LMNA splice mod: qHTS Assay for Modulators of Lamin A Splicing. HeLa LMNA splicing GFP/RFP minigene ratio, 48 h. Potency, µM (top dose mostly 46.1 µM), usual class: inhibitors. 200,000 compounds, 0.01% hits. AID 1487, 2009; active means well fitted inhibition curve with a large enough effect in the signal ratio, with a control signal flat, not every such curve was filed as active; inconclusive means small, poorly fitted or top-dose-only effect, or effect the other way, or a change in a side signal; the % refers to the signal ratio
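S3 HeLa cells stably expressing lamin A-EGFP splicing minigene plus DsRed2, 600 cells/well, 48 h compound exposure at 37C. Laser-scanning cytometry; analysed as GFP (500-530 nm)/RFP (575-640 nm) total intensity ratio; 0.5% DMSO vehicle.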
HPGD block: qHTS Assay for Inhibitors of HPGD (15-Hydroxyprostaglandin Dehydrogenase) | 15-hydroxyprostaglandin dehydrogenase [NAD(+)] (Homo sapiens), P15428 | purified HPGD, NADH fluorescence kinetic, PGE2 substrate | Potency, µM, usual class: inhibitors | 150,000 compounds, 4.3% hits; active means well fitted inhibition curve with a large enough effect, not every such curve was filed as active; inconclusive means small, poorly fitted or top-dose-only effect, or another doubt; inactive means no such curve, though single readings can be large or run the other way
Target sequence (P15428 whole entry, looked up): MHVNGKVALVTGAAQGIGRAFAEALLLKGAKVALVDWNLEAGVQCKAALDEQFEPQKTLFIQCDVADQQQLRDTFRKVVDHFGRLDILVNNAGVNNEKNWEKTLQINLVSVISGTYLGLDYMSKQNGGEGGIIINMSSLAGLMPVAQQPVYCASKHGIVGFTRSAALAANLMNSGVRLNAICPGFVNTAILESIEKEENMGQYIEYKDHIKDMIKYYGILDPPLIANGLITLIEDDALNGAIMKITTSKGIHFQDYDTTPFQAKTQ
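20 nM HPGD preincubated 15 min at room temperature with compound in 50 mM Tris-HCl pH 8, 0.01% Tween 20. Started with 1 mM NAD+ and 30 uM prostaglandin E2; NADH fluorescence (360/450 nm) read 5 times over 30-s intervals, last minus first.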
KinaseGlo FLuc: Counterscreen for Luciferase (Kinase-Glo TM) Inhibition; 200,000 compounds, 0.28% hits; Potency, µM (top dose mostly 38.3 µM), usual class: inhibitors; Kinase-Glo luciferase, ATP luminescence, 8 min; AID 1379, 2008; further: nearly all actives have a fitted effect of over 60% in size
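Substrate mix (final 50 mM imidazole pH 7.2, 50 mM KCl, 7 mM MgCl2, 10 uM ATP, 0.01% Tween 20, 0.05% BSA) plus pin-tool compound, then Kinase-Glo detection mix; 8 min ambient, luminescence read.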
HTT ATP protect: qHTS Multiplex Assay to Identify Dual Action Probes in a Cell Model of Huntington: Cytoprotection (ATP). PC12 HTT-Q103 induced, cytoprotection, ATP luminescence, 40 h. Potency, µM (top dose mostly 56.4 µM), usual class: activators. 230,000 compounds, 0.14% hits. AID 1471, 2008; further: nearly all actives have a fitted effect of over 45% in size
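Readout: ATPlite luminescence (ATP level). Model: stable PC12, inducible Htt exon1 Q103-GFP. Inducer: tebufenozide, 100 nM final. Compounds: dose series. No G418 in medium.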
ALDH1A1 inh: qHTS Assay for Inhibitors of Aldehyde Dehydrogenase 1 (ALDH1A1). Aldehyde dehydrogenase 1A1 (Homo sapiens), P00352. Purified ALDH1A1, NADH fluorescence, propionaldehyde substrate. Potency, µM (top dose mostly 75.3 µM), most hits filed as inhibitors. 220,000 compounds, 7.3% hits; active means well fitted inhibition curve with a large enough effect, not every such curve was filed as active; inconclusive means small, poorly fitted or top-dose-only effect, or another doubt; inactive means no such curve, though single readings can be large or run the other way
Target sequence (P00352 whole entry, looked up): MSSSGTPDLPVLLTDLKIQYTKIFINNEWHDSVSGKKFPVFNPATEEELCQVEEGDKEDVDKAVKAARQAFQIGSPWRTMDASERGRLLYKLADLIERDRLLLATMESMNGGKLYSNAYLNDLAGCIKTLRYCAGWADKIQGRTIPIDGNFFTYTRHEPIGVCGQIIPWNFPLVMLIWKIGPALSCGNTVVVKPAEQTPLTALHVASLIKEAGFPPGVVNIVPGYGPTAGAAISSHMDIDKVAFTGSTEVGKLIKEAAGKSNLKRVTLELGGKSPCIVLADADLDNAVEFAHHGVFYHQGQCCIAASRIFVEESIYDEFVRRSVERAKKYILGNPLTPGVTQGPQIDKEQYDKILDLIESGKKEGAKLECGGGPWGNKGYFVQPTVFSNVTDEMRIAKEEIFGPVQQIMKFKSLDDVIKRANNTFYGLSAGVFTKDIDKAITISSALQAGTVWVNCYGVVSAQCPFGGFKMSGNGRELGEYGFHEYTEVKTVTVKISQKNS
Of the large screens only hits and unclear results are named; the others gave an inactive call. Unless noted, the call rests on the fitted dose curve; in most records, active means well fitted curve in the direction sought with a large enough effect; inconclusive means small, poorly fitted or top-dose-only effect, or another doubt; inactive means no such curve, though single readings can be large; an effect the other way counts as inactive or inconclusive.

Cc1ccnc(NS(=O)(=O)Cc2ccccc2)c1	HPGD block inconclusive, ALDH1A1 inh inconclusive
Cc1nc2ccc(NS(=O)(=O)c3ccc(C)c(C)c3)cc2s1	HTT aggregate inconclusive, LMNA splice mod inconclusive
O=C(Nc1ccc2c(c1)OCO2)c1ccc(Cl)s1	HPGD block 16µM, KinaseGlo FLuc inconclusive, ALDH1A1 inh inconclusive
C=CCSC1=N/C(=C\c2sccc2C)C(=O)S1	none
CC(C)Oc1ccc(CNC(=O)Cn2c(=O)oc3ccccc32)cc1	HTT aggregate inconclusive, HPGD block 20µM
Cn1c(=O)n(Cc2ccccc2)c(=O)c2c1nc(NCC1CCCO1)n2Cc1ccccc1 (configuration not stated)	ALDH1A1 inh inconclusive
Cc1cccc2nc(CSc3nc4ccccc4o3)cn12	ALDH1A1 inh inconclusive
Cc1nnc(SCc2cc(=O)[nH]c(/N=C(\N)Nc3ccccc3)n2)s1	none (no result: LMNA splice mod, HPGD block, KinaseGlo FLuc, ALDH1A1 inh)
Oc1ccc(/C=N/NC(=S)N/N=C/c2ccc(O)cc2)cc1	KinaseGlo FLuc 4.5µM (no result: LMNA splice mod, HPGD block)
O=C(CC1SC(=Nc2ccc(OC(F)F)cc2)N(CCN2CCOCC2)C1=O)Nc1ccccc1 (configuration not stated)	none (no result: LMNA splice mod, HPGD block, KinaseGlo FLuc, ALDH1A1 inh)
COc1ccc2ccccc2c1/C=N/NC(=O)c1cccc(Br)c1	none (no result: HTT ATP protect)
O=C(NCCCO)/C(=C\c1cn(-c2ccccc2)nc1-c1cccnc1)NC(=O)c1ccccc1	ALDH1A1 inh 1.8µM
COc1ccc([N+](=O)[O-])cc1NC(c1nnc(-c2ccccc2)o1)c1ccccc1F (configuration not stated)	none (no result: HTT aggregate, HPGD block, KinaseGlo FLuc, HTT ATP protect, ALDH1A1 inh)
COC(=O)COC(=O)c1ccc(-n2nnnc2SC)cc1	ALDH1A1 inh inconclusive
Cc1ccc(N=Cc2cc(Cc3ccccc3Cl)cc([N+](=O)[O-])c2O)c(O)c1	HTT aggregate inconclusive, HTT ATP protect inconclusive, ALDH1A1 inh 11.2µM (no result: LMNA splice mod, HPGD block)
Cn1nnnc1SCC(=O)Nc1ccccc1-c1ccccc1	ALDH1A1 inh 13µM
Cc1cc(NC(=O)c2cnn3c(C(F)F)cc(-c4ccccc4)nc23)no1	ALDH1A1 inh inconclusive
CC1(C)CC(=O)C=C(NCCO)C1	none
S=C(Nc1ccc(Nc2ccccc2)cc1)NC1CCCCCC1	LMNA splice mod inconclusive (no result: HPGD block)
CCN=C1NN=C(c2ccc(C)cc2)CS1	HPGD block 28µM, ALDH1A1 inh 25µM
COC(=O)NC(NC(=S)Nc1ccc([N+](=O)[O-])cc1)C(Cl)(Cl)Cl (configuration not stated)	HTT aggregate inconclusive, LMNA splice mod inconclusive, HPGD block 32µM, HTT ATP protect inconclusive, ALDH1A1 inh 20µM
COc1ccc(OC)c(NC(=O)C(CCS(C)(=O)=O)NC(C)=O)c1 (configuration not stated)	none
Cc1nc(C)c(CCNC(=O)c2ccccc2)s1	none
CCOC(=O)c1c(-c2ccc(C)o2)csc1NC(=O)CN1CCOCC1	HPGD block inconclusive
Cc1cc(/C=N/O)c(C)n1-c1ccc(Br)cc1	HTT aggregate inconclusive, LMNA splice mod inconclusive, HPGD block inconclusive, ALDH1A1 inh 8.9µM
COc1cccc(CSCC(=O)O)c1	none (no result: HTT aggregate, LMNA splice mod)
OCCn1c(SCCOc2ccccc2)nc2ccccc21	none
COc1ccc(CCNC(=O)c2csc3c2CCCC3)cc1OC	none (no result: LMNA splice mod, HPGD block)
O=C(Cn1nnc(-c2ccccc2)n1)N/N=C/c1cc([N+](=O)[O-])ccc1O	HPGD block 14µM, ALDH1A1 inh inconclusive
O=C(COC(=O)c1cc([N+](=O)[O-])ccc1NCCO)c1ccccc1	ALDH1A1 inh 25.1µM
Fc1ccc(C2=NNC(=NCc3ccccc3)SC2)cc1F	HTT ATP protect inconclusive, ALDH1A1 inh inconclusive (no result: LMNA splice mod, HPGD block)
CC(C)(C)C(=O)Nc1cc(C(F)(F)F)ccc1N1CCOCC1	none
O=C(Nc1cccc(-c2nnc(-c3ccccc3)o2)c1)C1CC1	none (no result: LMNA splice mod, HPGD block)
COc1ccc(C(=O)CSc2nnc(-c3ccc(S(=O)(=O)N4CCOCC4)cc3)o2)cc1	ALDH1A1 inh 0.501µM
O=C(CSc1nnc(Cc2ccccc2)n1Cc1ccco1)NC1CCCC1	ALDH1A1 inh 22µM
COCCSc1ccccc1C(=O)N1CCN(c2ccccc2OC)CC1	none (no result: HPGD block)
CNC(=O)COc1ncnc2sccc12	none
O=C(Oc1ccccc1/C=C\C(=O)c1cc2ccccc2o1)c1cccc(F)c1	HTT aggregate inconclusive, LMNA splice mod inconclusive, HPGD block inconclusive, ALDH1A1 inh 8.9µM
COCCNC(=O)CSc1ncnc2sccc12	HPGD block 18µM
CSC1=C(C#N)C(c2ccccc2C)C(C#N)=C(N)N1 (configuration not stated)	ALDH1A1 inh 22µM
NNc1cc([N+](=O)[O-])cc2c1C(=O)N(Cc1ccccc1)S2=O (configuration not stated)	ALDH1A1 inh 14µM (no result: HPGD block)
COc1ccc(Nc2ccccc2N)cc1	HTT aggregate 13µM, LMNA splice mod inconclusive, ALDH1A1 inh inconclusive (no result: HPGD block)
CCOC(=O)C1CCN(CC(O)COc2ccc(C(C)=O)cc2)CC1 (configuration not stated)	none
O=C(CSc1ccc2nnc(-c3ccc(Cl)cc3)n2n1)N1CCCc2ccccc21	HTT aggregate inconclusive, HPGD block inconclusive
COc1ccccc1-n1c(SCC(=O)NC2CCCC2)nc2cccnc21	HPGD block 14µM
Cc1cccnc1NC(=S)Nc1ccc(Cl)c(Cl)c1	none (no result: LMNA splice mod, HPGD block)
CCSc1nnc([C@H](Cc2ccccc2)NC(=O)OC(C)(C)C)o1	ALDH1A1 inh inconclusive
Cc1cc(C)c(NC(=O)NC(=O)c2cccc(F)c2)c(C)n1	none (no result: HPGD block, KinaseGlo FLuc)
Cc1cc(C#N)c(C)n1-c1cc(S(=O)(=O)N2CCOCC2)ccc1N1CCCC1	HPGD block 7.9µM, ALDH1A1 inh 4.5µM
COCCNCC(=O)C12CC3CC(CC(C3)C1)C2	ALDH1A1 inh 10µM
COc1ccc(OC)c(S(=O)(=O)Nc2ccc(Oc3ccccc3)cc2)c1	LMNA splice mod inconclusive (no result: HPGD block, KinaseGlo FLuc)
CCN(CC)C(=O)C1CCCN(c2ccc([N+](=O)[O-])cc2/C=N/NC(=O)c2cccc(O)c2)C1 (configuration not stated)	ALDH1A1 inh 28µM
O=C(NC1CCCCC1)C(Cc1ccccc1)NS(=O)(=O)c1cccs1 (configuration not stated)	ALDH1A1 inh inconclusive
Nc1c(C(=O)NC2CC2)c2nc3ccccc3nc2n1-c1ccc2c(c1)OCO2	HTT aggregate inconclusive, HPGD block inconclusive, ALDH1A1 inh inconclusive
